Data published in ChEMBL document CHEMBL4513216, “Probing the Open Global Health Chemical Diversity Library for Multistage-Active Starting Points for Next-Generation Antimalarials” (ACS Infect Dis, 2020).
Out of some 69,000 compounds screened, about 8,600 (12%) showed an effect of 50% or more. The sample as a whole holds a higher share of strong results than the screen did.

Tested on: Plasmodium berghei
Assay: Screen against P. berghei liver stage (PbLuc), transformed with Luciferase, at 10uM
Assay type: functional, HepG2
Settings: tested at 10 uM

Compound | INHIBITION [%]
O=C1NC2(CCNCC2)CC1c1ccncc1 (centres undefined) | 33.4
O=C1NCCCC12CCN(Cc1ccc(SC3CCCCC3)o1)C2 (centres undefined) | 72.3
NC(=O)c1cc2c(nc1CCOCc1ccccc1)CCC2 | 20.3
Cc1nn(C)c2nc(N3CCNC(=O)C3C(C)C)sc12 (centres undefined) | -47.5
CS(=O)(=O)CCSc1nnc(Cc2ccccc2F)o1 | 52.6
Cc1ccc2nc(-c3cnc(N)nc3)cc(C(=O)N(C)C)c2c1 | 13.5
Cc1cc(N(C)Cc2snnc2C)nc(-c2cccnc2)n1 | -26.2
COC(=O)C1CCCN1C(=O)c1cc(CC(C)C)no1 (centres undefined) | -4.51
Cc1noc(C)c1CN(C)Cc1cnc(N2CCOCC2)nc1 | 39.4
CC(C)NC(=O)[C@H]1C[C@@H]2[C@@H](C1)OCCN2Cc1cnn(C)c1 | -4.56
CC(=O)N1CC[C@H]2OCC[C@@H](C(=O)NCc3ccco3)[C@H]2C1 | 35.7
COCC(=O)NCCSCCOc1cccc(Br)c1 | 18
CC(C)(Oc1ccc(C(N)=O)cc1)C(=O)N(CCC#N)CC1CCCO1 (centres undefined) | 28.3
O=C(Nc1ccc(OCc2cccc(F)c2)c(F)c1)C1COCCO1 (centres undefined) | 78.4
Cc1cc(C)n(CC2CCCN2C(=O)c2ccc3nncn3c2)n1 (centres undefined) | -54.6
Cc1cc(O)cc(=O)n1CCCC(=O)Nc1n[nH]c2ccccc12 | 9.96
Cn1ncc(C(=O)N2CCN(CCS(C)(=O)=O)CC2)c1Cl | 30.95

Compound | INHIBITION [%]
Cc1cc(C)nc(N2CCC(c3ccnc(N(C)C)n3)CC2)n1 | 75.9
CC(NCC(=O)N(C)C1CC1)c1ccc(S(C)(=O)=O)c(F)c1 (centres undefined) | 34.7
c1cncc(CN2CCOC(c3ncn4c(C5CC5)cccc34)C2)c1 (centres undefined) | 14.2
CCCC(=O)N1CCC(c2ncc3c(n2)CCNC3)CC1 | -28.6
Cc1nc(C)c(S(=O)(=O)NC(=O)c2ccsc2)s1 | 21.8
CS(=O)(=O)c1cn[nH]c1C1CCCCN1C(=O)Cc1cccnc1 (centres undefined) | -5.71
COCc1cn(C2CCN(C(=O)Cc3ccsc3)CC2)nn1 | 34.8
COc1cccc2c(=O)n(C3CCCNC3)cnc12 (centres undefined) | 61
CCNc1nnc(SC(C(=O)NCc2cccnc2)C(C)C)s1 (centres undefined) | -7.98
Cc1ccc(Oc2nccnc2C2CCN(C(=O)C(C)(C)N)CC2)cc1 | 33.7
COc1cccc(CNc2cc(N3CCCC3CO)ncn2)n1 (centres undefined) | -14.6
CS(=O)(=O)N1CCC2(COCc3cnc(-c4ccccc4)nc32)C1 (centres undefined) | -69.9
CC(C)N1CC(NC(=O)c2ccc(Cl)s2)CC1=O (centres undefined) | 83.8
CN1CCCCC[C@@H]2[C@@H]1[C@H](c1ccccc1)CN2C(=O)c1cccnc1 | 47.2
O=C(c1ccn(-c2ccc(F)cc2)n1)N1CCCC(n2ccnc2)C1 (centres undefined) | -17
Cc1cc(Cl)ccc1C(=O)C1CCCN(Cc2cnc(N(C)C)s2)C1 (centres undefined) | 83
Cc1ccccc1-c1cncc(C2CCN(Cc3ccccn3)CC2)n1 | 19.6
